PubChem BioAssay (Tox21)
Records with an inconclusive call do not appear. Calls of active or inactive are those of the source. Unless noted, calls come from the whole dose curve; as a rule, active = well fitted curve in the direction sought with a large enough effect in the repeat runs; inconclusive = weak or mixed curves; inactive = no such curve, though single readings can be large; an effect the other way counts as inactive or inconclusive.

Columns and labels:
[1] = qHTS assay to identify small molecule agonists of the hypoxia (HIF-1) signaling pathway - cell viability counter screen (AID 1224844; calls by dose curve; note: nearly all actives have a fitted effect of over 50% in size)
How it was run: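 In this counter screen, HRE-bla ME-180 cell viability after 17 hrs of compound exposure at 37C was read by CellTiter-Glo luminescence, multiplexed with the beta-lactamase reporter measurement.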

[2] = qHTS assay to identify small molecule agonists of H2AX (AID 1224845; active = well fitted activation curve with a large enough effect in the signal ratio in the repeat runs, not every such curve was filed as active; the % refers to the signal ratio)
How it was run: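 Wild-type CHO-K1 cells, plated overnight, exposed 3hr at 37C to 15 concentrations (0.76% DMSO final). Lysed, then HTRF anti-pH2AX (S139) cryptate and anti-H2AX-d2 antibodies, 24 hr room temperature; 665/620 nm emission read.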

[3] = qHTS assay to identify small molecule agonists of the hypoxia (HIF-1) signaling pathway (AID 1224846; active = well fitted activation curve with a large enough effect in the signal ratio in the repeat runs, not every such curve was filed as active; the % refers to the signal ratio)
How it was run: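 ME-180 HRE-bla reporter cells; compounds in DMSO, 17 h at 37C; read-out beta-lactamase via CCF4-AM FRET.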

[4] = qHTS assay to identify small molecule agonists of H2AX - cell viability counter screen (AID 1224847; calls by dose curve; note: top concentration of the series differs between compounds; nearly all actives have a fitted effect of over 30% in size)
How it was run: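 Counter-screen for viability: CellTiter-Glo ATP luminescence read after 3 h compound treatment (15-point titration, 0.76% DMSO final) of CHO-K1 cells at 37C, with 30 min room-temperature reagent incubation.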

[5] = qHTS assay to identify small molecule agonists of the estrogen related receptor (ERR) signaling pathway from Tox21 library (AID 1224849; calls by dose curve; note: nearly all actives have a fitted effect of over 15% in size); conditions: ERR reporter cell line, ONE-Glo luciferase, 18 h; at 92.4 µM (top of the series) unless noted
How it was run: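 Luciferase activity in ERR pathway reporter cells served as the agonist readout; exposure lasted 18 h at 37 C, with ONE-Glo detection after 30 min at room temperature.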

[6] = qHTS RealTime-Glo MT Cell Viability Assay in HepG2 cells - 24 hour (AID 1224867); note: nearly all actives have a fitted effect of over 50% in size
How it was run: (§1)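 HepG2 cells (600/well) were dispensed with RealTime-Glo reagents, incubated 5 h at 37 °C, then treated with compounds in DMSO for up to 40 h. Nonlytic NanoLuc luminescence reflecting viable cells was read at each stated time point.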

[7] = qHTS RealTime-Glo MT Cell Viability Assay in HEK293 cells - 32 hour (AID 1224868); note: top concentration of the series differs between compounds; nearly all actives have a fitted effect of over 50% in size
How it was run: (§2)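 HEK293 cells seeded with NanoLuc/prosubstrate reagent, rested 5 h at 37 C, then dosed and kept at 37 C up to 40 h. Nonlytic real-time luminescence from viable cells read at 0, 8, 16, 24, 32 and 40 h.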

[8] = A CellTox Green Cytotoxicity Assay to monitor cytotoxicity in HEK293 cells - 0 hour (AID 1224869); note: nearly all actives have a fitted effect of over 50% in size
How it was run: (§3)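 Real-time, in one plate: 600 HEK293 cells/well with dead-cell DNA dye, pinned compound after 5 h, 37 C incubation over 40 h; viable cells give no appreciable fluorescence.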

[9] = qHTS RealTime-Glo MT Cell Viability Assay in HepG2 cells - 40 hour (AID 1224870); note: nearly all actives have a fitted effect of over 50% in size
How it was run: (§4)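 HepG2 cells (600/well) mixed with RealTime-Glo MT reagent, settled 5 h at 37 C/5% CO2 before compound addition. Nonlytic NanoLuc luminescence from viable-cell prosubstrate reduction read repeatedly during 40 h treatment at 37 C.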

[10] = A CellTox Green Cytotoxicity Assay to monitor cytotoxicity in HEK293 cells - 40 hour (AID 1224871); note: nearly all actives have a fitted effect of over 45% in size
How it was run: as §3

[11] = qHTS RealTime-Glo MT Cell Viability Assay in HEK293 cells - 16 hour (AID 1224872)
How it was run: as §2

[12] = qHTS RealTime-Glo MT Cell Viability Assay in HepG2 cells - 8 hour (AID 1224873); note: nearly all actives have a fitted effect of over 55% in size
How it was run: as §4

[13] = qHTS RealTime-Glo MT Cell Viability Assay in HEK293 cells - 40 hour (AID 1224874); conditions: RealTime-Glo luminescence; max response: stronger effect = lower value; note: nearly all actives have a fitted effect of over 50% in size
How it was run: (§5)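 Kinetic, non-lysing viability readout. Seed HEK293 (600/well) with reagent, incubate 5 h at 37 C/5% CO2, pin 23 nL compound in DMSO, incubate at 37 C, read luminescence at 0, 8, 16, 24, 32, 40 h.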

[14] = A CellTox Green Cytotoxicity Assay to monitor cytotoxicity in HEK293 cells - 24 hour (AID 1224875); note: nearly all actives have a fitted effect of over 45% in size
How it was run: as §3

[15] = A CellTox Green Cytotoxicity Assay to monitor cytotoxicity in HepG2 cells - 16 hour (AID 1224876); note: nearly all actives have a fitted effect of over 45% in size
How it was run: (§6)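 Cytotoxicity was tracked as dead-cell DNA fluorescence in HepG2 cells treated with test compounds at 37 C; each time-point value comes from one kinetic series spanning 0, 8, 16, 24, 32 and 40 h.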

[16] = A CellTox Green Cytotoxicity Assay to monitor cytotoxicity in HepG2 cells - 24 hour (AID 1224878); note: nearly all actives have a fitted effect of over 45% in size
How it was run: as §6

[17] = A CellTox Green Cytotoxicity Assay to monitor cytotoxicity in HepG2 cells - 40 hour (AID 1224879); note: nearly all actives have a fitted effect of over 40% in size
How it was run: as §6

[18] = qHTS RealTime-Glo MT Cell Viability Assay in HEK293 cells - 0 hour (AID 1224880)
How it was run: as §5

[19] = qHTS assay to identify small molecule antagonists of the estrogen related receptor (ERR) signaling pathway from Tox21 library (AID 1224848); note: nearly all actives have a fitted effect of over 50% in size
How it was run: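 Compounds dissolved in DMSO are pin-transferred onto ERR reporter cells (2,000 per well) that have settled for 6 h at 37 C. Plates then incubate 18 h at 37 C before ONE-Glo luciferase reagent and a luminescence read 30 min later.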

[20] = qHTS RealTime-Glo MT Cell Viability Assay in HepG2 cells - 32 hour (AID 1224877); note: nearly all actives have a fitted effect of over 55% in size
How it was run: as §1
% is set by controls: 0 for no effect and ±100 for the full control effect.

COc1nc(C)nc(NC(=O)NS(=O)(=O)c2ccccc2Cl)n1
inactive: Potency [1] | Potency [2] | Potency [3] | Potency [4] | activity change, positive = activation [5] 7.61% | Potency [6] | Potency [7] | Potency [8] | Potency [9] | Potency [10] | Potency [11] | Potency [12] | max response [13] 1.45% | Potency [14] | Potency [15] | Potency [16] | Potency [17] | Potency [18]

O=c1[nH]c2cc(Cl)ccc2n1C1CCNCC1
inactive: Potency [1] | Potency [2] | Potency [3] | Potency [4] | Potency [19] | activity change, positive = activation [5] 0.0547% [at 42.5 µM] | Potency [6] | Potency [7] | Potency [8] | Potency [9] | Potency [10] | Potency [11] | Potency [12] | max response [13] 4.84% | Potency [14] | Potency [15] | Potency [20] | Potency [16] | Potency [17] | Potency [18]

O=c1[nH]c(Cl)c(Cl)cc1Cl
inactive: Potency [1] | Potency [2] | Potency [3] | Potency [4] | activity change, positive = activation [5] -28.7% | Potency [6] | Potency [7] | Potency [8] | Potency [9] | Potency [10] | Potency [11] | Potency [12] | max response [13] 0.811% | Potency [14] | Potency [15] | Potency [16] | Potency [17]

CCN(CC)CCc1c[nH]c2ccccc12
inactive: Potency [1] | Potency [2] | Potency [3] | Potency [4] | Potency [6] | Potency [7] | Potency [8] | Potency [9] | Potency [10] | Potency [11] | Potency [12] | max response [13] 6.8% | Potency [14] | Potency [15] | Potency [20] | Potency [16] | Potency [17] | Potency [18]

N#Cc1ccc(N(CC(N)=O)CC(F)(F)F)cc1C(F)(F)F
inactive: Potency [1] | Potency [2] | Potency [3] | Potency [4] | Potency [6] | Potency [7] | Potency [8] | Potency [9] | Potency [10] | Potency [11] | Potency [12] | max response [13] 0.171% | Potency [14] | Potency [15] | Potency [20] | Potency [16] | Potency [17] | Potency [18]

CCCCC(CC)COC(=O)c1ccccc1C(=O)OCC(CC)CCCC (stereo unspecified)
inactive: Potency [1] | Potency [2] | Potency [3] | Potency [4] | Potency [6] | Potency [7] | Potency [8] | Potency [9] | Potency [10] | Potency [11] | Potency [12] | max response [13] 1.87% | Potency [14] | Potency [15] | Potency [20] | Potency [17] | Potency [18]

Clc1ccc(C2(Cn3cncn3)OCCO2)c(Cl)c1
inactive: Potency [1] | Potency [2] | Potency [3] | Potency [4] | activity change, positive = activation [5] -6.38% | Potency [6] | Potency [7] | Potency [8] | Potency [9] | Potency [10] | Potency [11] | Potency [12] | Potency [14] | Potency [15] | Potency [20] | Potency [16] | Potency [17] | Potency [18]
